Reference: ChEMBL document CHEMBL1961873, “Compounds: GSK PKIS; Assays: Nanosyn kinase panel” (2012)

How the values were obtained:
[1] = target: Serine/threonine-protein kinase 26 (Homo sapiens) (UniProt Q9P289); conditions: at 1 µM;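 further: mean inhibition of MST4 kinase activity, reported from the GSK PKIS inhibitor-set screening panel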
[2] = target: Serine/threonine-protein kinase PAK 1 (Homo sapiens) (UniProt Q13153); conditions: at 0.1 µM
[3] = target: Serine/threonine-protein kinase PAK 1 (Homo sapiens) (UniProt Q13153); conditions: at 1 µM
[4] = target: Serine/threonine-protein kinase PAK 2 (Homo sapiens) (UniProt Q13177); conditions: at 0.1 µM
Sequence of Serine/threonine-protein kinase PAK 2 (Homo sapiens) (Q13177 whole entry): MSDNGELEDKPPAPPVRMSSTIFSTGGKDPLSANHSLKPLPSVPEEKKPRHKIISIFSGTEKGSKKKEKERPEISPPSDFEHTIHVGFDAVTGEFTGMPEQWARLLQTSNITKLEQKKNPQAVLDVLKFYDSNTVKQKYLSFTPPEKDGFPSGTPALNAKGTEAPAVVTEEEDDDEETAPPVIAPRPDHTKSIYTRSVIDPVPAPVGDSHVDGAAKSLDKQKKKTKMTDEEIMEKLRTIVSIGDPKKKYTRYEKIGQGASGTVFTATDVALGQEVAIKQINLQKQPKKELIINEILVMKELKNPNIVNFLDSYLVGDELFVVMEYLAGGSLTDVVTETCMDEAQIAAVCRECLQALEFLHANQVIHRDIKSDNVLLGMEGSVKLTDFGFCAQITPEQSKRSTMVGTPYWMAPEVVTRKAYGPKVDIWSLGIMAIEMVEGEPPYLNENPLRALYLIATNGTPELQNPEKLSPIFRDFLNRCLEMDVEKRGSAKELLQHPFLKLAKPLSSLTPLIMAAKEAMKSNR

[5] = target: Serine/threonine-protein kinase PAK 2 (Homo sapiens) (UniProt Q13177); conditions: at 1 µM
[6] = target: Serine/threonine-protein kinase PAK 3 (Homo sapiens) (UniProt O75914); conditions: at 0.1 µM
Sequence of Serine/threonine-protein kinase PAK 3 (Homo sapiens) (O75914 whole entry, looked up): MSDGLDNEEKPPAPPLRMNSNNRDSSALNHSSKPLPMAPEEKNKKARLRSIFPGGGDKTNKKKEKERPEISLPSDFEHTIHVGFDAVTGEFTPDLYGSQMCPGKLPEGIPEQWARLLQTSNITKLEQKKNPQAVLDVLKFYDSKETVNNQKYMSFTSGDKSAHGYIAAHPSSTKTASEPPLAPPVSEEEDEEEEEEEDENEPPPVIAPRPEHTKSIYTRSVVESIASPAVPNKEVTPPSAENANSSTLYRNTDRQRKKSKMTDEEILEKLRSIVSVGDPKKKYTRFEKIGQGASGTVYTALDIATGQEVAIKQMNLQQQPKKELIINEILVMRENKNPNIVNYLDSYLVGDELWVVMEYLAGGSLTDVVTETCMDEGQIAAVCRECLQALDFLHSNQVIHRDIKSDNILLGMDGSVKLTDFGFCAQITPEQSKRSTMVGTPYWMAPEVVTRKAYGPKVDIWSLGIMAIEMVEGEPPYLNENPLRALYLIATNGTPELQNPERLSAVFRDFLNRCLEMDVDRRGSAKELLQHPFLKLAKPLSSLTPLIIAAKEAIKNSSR

[7] = target: Serine/threonine-protein kinase PAK 3 (Homo sapiens) (UniProt O75914); conditions: at 1 µM
[8] = target: Serine/threonine-protein kinase PAK 5 (Homo sapiens) (UniProt Q9P286); conditions: at 0.1 µM
Sequence of Serine/threonine-protein kinase PAK 5 (Homo sapiens) (Q9P286 whole entry, looked up): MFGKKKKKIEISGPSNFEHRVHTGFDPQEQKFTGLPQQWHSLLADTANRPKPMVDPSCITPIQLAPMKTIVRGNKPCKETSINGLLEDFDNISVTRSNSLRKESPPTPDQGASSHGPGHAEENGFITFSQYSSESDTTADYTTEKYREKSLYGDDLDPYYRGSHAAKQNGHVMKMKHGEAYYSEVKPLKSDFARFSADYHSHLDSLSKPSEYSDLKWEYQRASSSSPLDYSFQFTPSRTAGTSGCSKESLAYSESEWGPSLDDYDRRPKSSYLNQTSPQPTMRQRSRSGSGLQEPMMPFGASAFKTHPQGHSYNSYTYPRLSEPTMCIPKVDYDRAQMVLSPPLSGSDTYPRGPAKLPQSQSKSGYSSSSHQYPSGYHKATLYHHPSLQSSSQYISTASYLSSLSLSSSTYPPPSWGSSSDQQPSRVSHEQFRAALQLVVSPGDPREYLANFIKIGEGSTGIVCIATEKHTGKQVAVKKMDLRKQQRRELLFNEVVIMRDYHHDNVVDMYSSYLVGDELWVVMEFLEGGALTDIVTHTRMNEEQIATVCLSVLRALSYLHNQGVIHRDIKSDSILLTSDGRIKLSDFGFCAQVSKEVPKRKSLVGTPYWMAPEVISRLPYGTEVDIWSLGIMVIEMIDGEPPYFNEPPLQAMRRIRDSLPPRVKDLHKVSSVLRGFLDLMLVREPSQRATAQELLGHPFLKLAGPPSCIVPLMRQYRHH

[9] = target: Serine/threonine-protein kinase PAK 5 (Homo sapiens) (UniProt Q9P286); conditions: at 1 µM
[10] = target: Serine/threonine-protein kinase PAK 6 (Homo sapiens) (UniProt Q9NQU5); conditions: at 0.1 µM;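 further: mean PAK6 inhibition reported from the GSK PKIS screen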
Sequence of Serine/threonine-protein kinase PAK 6 (Homo sapiens) (Q9NQU5 whole entry, looked up): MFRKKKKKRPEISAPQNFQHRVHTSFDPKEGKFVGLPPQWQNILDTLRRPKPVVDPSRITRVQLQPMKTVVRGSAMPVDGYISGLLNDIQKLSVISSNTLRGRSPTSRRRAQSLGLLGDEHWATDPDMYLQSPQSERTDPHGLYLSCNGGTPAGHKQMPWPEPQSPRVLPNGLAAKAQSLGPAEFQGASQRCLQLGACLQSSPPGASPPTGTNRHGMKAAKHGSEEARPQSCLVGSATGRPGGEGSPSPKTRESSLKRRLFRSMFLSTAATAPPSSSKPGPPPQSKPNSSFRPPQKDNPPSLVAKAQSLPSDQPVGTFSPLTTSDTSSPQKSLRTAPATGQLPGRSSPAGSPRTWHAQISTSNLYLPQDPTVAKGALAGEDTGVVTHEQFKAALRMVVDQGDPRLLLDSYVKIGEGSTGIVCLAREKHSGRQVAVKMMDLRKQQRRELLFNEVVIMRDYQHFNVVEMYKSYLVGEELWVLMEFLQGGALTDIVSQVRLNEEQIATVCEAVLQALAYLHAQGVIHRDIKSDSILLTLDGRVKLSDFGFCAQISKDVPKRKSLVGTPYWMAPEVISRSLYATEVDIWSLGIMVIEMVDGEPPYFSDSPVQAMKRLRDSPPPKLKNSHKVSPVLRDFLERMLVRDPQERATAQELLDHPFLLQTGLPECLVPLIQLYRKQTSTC

Sequence of Serine/threonine-protein kinase PAK 1 (Homo sapiens) (Q13153 whole entry): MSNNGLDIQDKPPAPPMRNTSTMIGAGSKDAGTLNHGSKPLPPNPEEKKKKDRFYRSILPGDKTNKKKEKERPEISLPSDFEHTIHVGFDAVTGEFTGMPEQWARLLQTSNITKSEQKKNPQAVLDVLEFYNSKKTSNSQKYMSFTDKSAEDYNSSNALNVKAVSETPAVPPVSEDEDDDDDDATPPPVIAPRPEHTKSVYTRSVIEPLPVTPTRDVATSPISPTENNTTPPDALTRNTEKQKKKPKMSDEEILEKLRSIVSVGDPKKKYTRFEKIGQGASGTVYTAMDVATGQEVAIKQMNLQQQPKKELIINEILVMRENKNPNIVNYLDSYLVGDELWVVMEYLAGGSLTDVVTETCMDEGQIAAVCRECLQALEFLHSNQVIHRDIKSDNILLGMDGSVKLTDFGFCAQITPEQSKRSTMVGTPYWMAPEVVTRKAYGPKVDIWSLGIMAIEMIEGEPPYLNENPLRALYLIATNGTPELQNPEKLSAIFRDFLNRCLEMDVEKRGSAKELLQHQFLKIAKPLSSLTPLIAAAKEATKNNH
Sequence of Serine/threonine-protein kinase 26 (Homo sapiens) (Q9P289 2-416 limits assumed): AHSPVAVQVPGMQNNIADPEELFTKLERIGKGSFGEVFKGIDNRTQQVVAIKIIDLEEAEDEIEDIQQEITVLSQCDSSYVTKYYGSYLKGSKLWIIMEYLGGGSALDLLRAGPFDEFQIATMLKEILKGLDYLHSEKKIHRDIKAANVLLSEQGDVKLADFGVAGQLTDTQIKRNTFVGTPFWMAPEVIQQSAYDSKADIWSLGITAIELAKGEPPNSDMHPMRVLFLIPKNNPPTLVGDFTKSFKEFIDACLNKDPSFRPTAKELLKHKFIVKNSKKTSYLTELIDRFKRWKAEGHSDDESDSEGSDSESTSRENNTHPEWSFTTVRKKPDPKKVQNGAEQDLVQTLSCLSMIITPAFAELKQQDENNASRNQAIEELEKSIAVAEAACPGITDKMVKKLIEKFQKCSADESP

## COc1cc(Nc2nccc(Nc3ccc4c(C)n[nH]c4c3)n2)cc(OC)c1OC
[1]
  inhibition: 3%
[2]
  inhibition: 2.19%
[3]
  inhibition: 7.51%
[4]
  inhibition: 0.97%
[5]
  inhibition: 3.21%
[6]
  inhibition: 2.53%
[7]
  inhibition: 5.23%
[8]
  inhibition: 1.57%
[9]
  inhibition: 15.3%
[10]
  inhibition: -4.29%

## CCn1c(-c2nonc2N)nc2cnc(Oc3cccc(NC(=O)c4ccc(N(C)C)cc4)c3)cc21
[1]
  inhibition: 0.84%
[2]
  inhibition: 3.97%
[3]
  inhibition: 6.82%
[4]
  inhibition: 0.04%
[5]
  inhibition: 0.22%
[6]
  inhibition: 1.76%
[7]
  inhibition: 2.25%
[8]
  inhibition: 2.13%
[9]
  inhibition: -2.93%
[10]
  inhibition: 2.57%

## CNC(=O)c1cncc(/C=C/c2ccccc2Cl)c1
[1]
  inhibition: 1.7%
[2]
  inhibition: 0.81%
[3]
  inhibition: 1.33%
[4]
  inhibition: 0.07%
[5]
  inhibition: -0.55%
[6]
  inhibition: 0.06%
[7]
  inhibition: 0.54%
[8]
  inhibition: 6.76%
[9]
  inhibition: 4.3%
[10]
  inhibition: 8.93%

## COc1ccc(-c2nn3ncccc3c2-c2ccnc(Nc3ccc4c(c3)OCCO4)n2)cc1
[1]
  inhibition: 0.26%
[2]
  inhibition: 3.86%
[3]
  inhibition: -2.26%
[4]
  inhibition: -0.29%
[5]
  inhibition: 0.11%
[6]
  inhibition: 1.09%
[7]
  inhibition: 1.51%
[8]
  inhibition: -2.13%
[9]
  inhibition: -5%
[10]
  inhibition: 1.12%

## [O-][S+]1CCN(Cc2ccc(-c3ccc4ncnc(Nc5ccc(OCc6cccc(F)c6)c(Cl)c5)c4c3)o2)CC1
[1]
  inhibition: 2.07%
[2]
  inhibition: 8.29%
[3]
  inhibition: 11.2%
[4]
  inhibition: 2.04%
[5]
  inhibition: 2.89%
[6]
  inhibition: 6.22%
[7]
  inhibition: 5.6%
[8]
  inhibition: 3.4%
[9]
  inhibition: 2.31%
[10]
  inhibition: -2.88%

## N#Cc1c(NC(=O)CN2CCOCC2)sc2c1CCCC2
[1]
  inhibition: -0.59%
[2]
  inhibition: 8.81%
[3]
  inhibition: 4.43%
[4]
  inhibition: 1.25%
[5]
  inhibition: 0.76%
[6]
  inhibition: 3.48%
[7]
  inhibition: 4.91%
[8]
  inhibition: 2.38%
[9]
  inhibition: 3.24%
[10]
  inhibition: 0.72%

## COc1cccc(-n2ncc3c(N/N=C/c4ccc(F)cc4)ncnc32)c1
[1]
  inhibition: -2.12%
[2]
  inhibition: 4.83%
[3]
  inhibition: 7.12%
[4]
  inhibition: 2.32%
[5]
  inhibition: 2.24%
[6]
  inhibition: 4.66%
[7]
  inhibition: 4.91%
[8]
  inhibition: 9.72%
[9]
  inhibition: 5.66%
[10]
  inhibition: 3.88%

## COc1cc(N2CCN(C(C)C)CC2)ccc1Nc1nc(Nc2ccc(F)cc2C(N)=O)c2cc[nH]c2n1
[1]
  inhibition: 2.73%
[2]
  inhibition: 3.63%
[3]
  inhibition: 7.46%
[4]
  inhibition: 0.48%
[5]
  inhibition: 2.24%
[6]
  inhibition: 2.9%
[7]
  inhibition: 6.18%
[8]
  inhibition: 8.18%
[9]
  inhibition: 27.4%
[10]
  inhibition: -5.81%

## COc1ccc2c(-c3ccnc(Nc4cccc(OC(F)(F)F)c4)n3)cnn2n1
[1]
  inhibition: -3.1%
[2]
  inhibition: 8.76%
[3]
  inhibition: 7.47%
[4]
  inhibition: 4.37%
[5]
  inhibition: 2.6%
[6]
  inhibition: 5.69%
[7]
  inhibition: 5.05%
[8]
  inhibition: 8.06%
[9]
  inhibition: 5.84%
[10]
  inhibition: 5.76%

## NS(=O)(=O)c1ccc(N/N=C2\C(=O)Nc3ccc4ncccc4c32)cc1
[1]
  inhibition: 72.5%
[2]
  inhibition: 5.44%
[3]
  inhibition: 7.55%
[4]
  inhibition: 1.04%
[5]
  inhibition: 3.9%
[6]
  inhibition: 2.76%
[7]
  inhibition: 3.77%
[8]
  inhibition: -1.93%
[9]
  inhibition: 3.21%
[10]
  inhibition: -4.05%
